Experimental data: PubChem BioAssay
Where “and” joins values, the source holds several entries; their conditions need not be identical. Identical values can stand only once. Records with an inconclusive call do not appear. Calls of active or inactive are those of the source.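 Rule for the calls, unless noted: active = compound that reduces growth-factor-driven endothelial tube area in a mixed cell culture, no cutoff stated; inactive = the rest.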

Tests used:
[1] = Wnt pathway potentiators raising nuclear beta-catenin – imaging, WNT3A-conditioned medium, mouse C2C12, NPC library, primary screen (AID 1117326; in the data active = nuclear beta-catenin stimulation mostly above about 4.2%, no sharp cut-off; inactive = mostly below about 10%; note: reference of the scale not given here); conditions: stronger effect = higher value
[2] = stimulators of insulin release from INS-1E, primary screen, cell-based, 5 mM glucose, NPC library (AID 1117329;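 active = compound raises insulin release from rat beta cells at 5 mM glucose, no numeric limit stated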; note: reference of the scale not given here); conditions: rat INS-1E insulin secretion, at 10 µM, stronger effect = higher value
[3] = growth inhibition of GSK3B-pretreated HCT116 cells – cell-based, CellTiter-Glo, 0.2 to 20 µM (AID 1117336;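 active = compounds lowering colon cancer cell viability after pretreatment blocking the GSK3B kinase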); conditions: HCT116 viability after GSK3B inhibitor, at 20 µM, stronger effect = higher value
[4] = inhibition of endothelial tube formation, primary screen, imaging, VEGF stimulated, CD31 staining, tube area, NPC library (AID 1117340); conditions: VEGF-stimulated ADSC/ECFC co-culture, at 10 µM, stronger effect = higher value
[5] = GLP1 release stimulators, primary, NCI-H716, NPC library (AID 1117341;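 active = compound raises GLP1 secretion from the human gut endocrine cells, with no numeric limit stated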; note: reference of the scale not given here); conditions: NCI-H716 cells, at 10 µM, stronger effect = higher value
[6] = HCT116 colon cancer cell growth inhibition, primary screen, CellTiter-Glo luminescence, NPC library (AID 1117342;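 active = compounds that lower survival of HCT116 colon cancer cells in the luminescence readout, no numeric limit stated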); conditions: at 20 µM (top of the series)
[7] = reduced SW480 viability measured with CellTiter-Glo, NPC library, primary (AID 1117343;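 active = compounds that lower viability of the colon cancer cells in the luminescence readout, with no numeric limit stated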); conditions: CellTiter-Glo luminescence; at 20 µM (top of the series) unless noted
[8] = NPC library primary testing for decreased DLD-1 cell viability via CellTiter-Glo (AID 1117346;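 active = compounds that lower survival of DLD-1 colon cancer cells in the luminescence readout, no cutoff given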); conditions: DLD-1 viability, CellTiter-Glo luminescence; at 20 µM (top of the series)
[9] = viability loss in pontine glioma line – cell-based, SU-DIPG-XVII, MIPE5.0, CellTiter-Glo, qHTS, dose response (AID 1347060; cut-off not given, nearly all actives have AC50 up to about 26 µM); conditions: CellTiter-Glo ATP luminescence
[10] = viability loss in pontine glioma line – cell-based, SU-DIPG-XIII, MIPE4.0, CellTiter-Glo, qHTS, dose response (AID 1347061; cut-off not given, nearly all actives have AC50 up to about 37 µM;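 note: cells exposed to compound for 48 hours before readout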); conditions: CellTiter-Glo ATP luminescence
[11] = viability loss in pontine glioma line – cell-based, JHH-DIPG-1, MIPE4.0, CellTiter-Glo, qHTS, dose response (AID 1347062; cut-off not given, nearly all actives have AC50 up to about 27 µM); conditions: JHH-DIPG-1 viability, CellTiter-Glo ATP luminescence
[12] = growth inhibition of DIPG cells – cell-based, MIPE5.0 library, qHTS (AID 1347068; cut-off not given, nearly all actives have IC50 up to about 30 µM); conditions: SU-DIPG-XXV viability
[13] = P. berghei load reduction in hepatocytes – cell-based, HepG2, luciferase luminescence, HepG2 viability, primary screen (AID 624349; in the data active = parasite load remaining mostly below about 12%, no sharp cut-off; inactive = mostly above about 10%;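 note: 100% = mean of DMSO negative control wells on the same plate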); conditions: P. berghei liver stage in HepG2, luciferase luminescence, concentration not given here; parasite load remaining: stronger effect = lower value; viability: measured here: HepG2 viability without parasites
[14] = viability loss with induced miR-34 in A549 – imaging, A549 dox-inducible miR-34, nuclei and caspase counts, primary screen (AID 1347080;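 active = compounds whose cell count with miR-34 switched on is under 0.7 times the count with it off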); conditions: A549 miR-34 inducible, Hoechst nuclei count, 48 h
[15] = MELAS cybrid and Rieske KO viability enhancers – cell-based, MELAS cybrids, Rieske KO mouse fibroblasts, CellTiter-Glo, primary screen (AID 1508586;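 active = mean z-score across replicates of 1.96 or higher in either the MELAS or the Rieske mutant cell line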;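 note: z relative to plate mean and SD of compound and empty wells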); conditions: low glucose
[16] = target: NAD(+) hydrolase SARM1 (Homo sapiens) (UniProt Q6SZW1); assay: blocking NAD cleavage by SARM1 SAM-TIR – cell lysate, NAD-Glo luminescence (AID 1508614;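 active = compound whose remaining NAD level is above about 45 nM, limit read from the data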;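 note: higher remaining NAD means stronger inhibition of SARM1 NADase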); conditions: SAM-TIR HEK293T lysate NADase, at 1 µM, stronger effect = higher value
[17] = galactose survival enhancers in mitochondrial complex I cybrids – cell-based, galactose medium, ATP luminescence, primary screen (AID 1645843;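 active = z-score of at least 1.8 in each of two replicates, scored against plate mean and spread of sample wells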;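 note: positive z means more ATP and so rescue of galactose-driven cybrid death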); conditions: complex I mutant cybrid cells, 72 h, stronger effect = higher value
[18] = tested on: Aerobactin synthetase IucA (Klebsiella pneumoniae); assay: inhibition of K. pneumoniae IucA enzyme – biochemical, Tocris library, absorbance (AID 1345561; call rule not given here;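 note: 100% = enzyme without compound and 0% = no enzyme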); conditions: purified IucA enzyme assay, absorbance (OD) read-out; stronger effect = lower value;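 tested at 8 µM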
[19] = stronger effect = lower value, cell number ratio, induced over uninduced
[20] = measured here: relative caspase fold change +Dox/-Dox
[21] = measured here: total cells with miR-34 induction, stronger effect = lower value
[22] = measured here: total cells without miR-34 induction
[23] = MELAS cybrid survival, CellTiter-Glo 48 h, stronger effect = higher value
[24] = Rieske KO mouse fibroblast survival, CellTiter-Glo 72 h

Chain of NAD(+) hydrolase SARM1 (Homo sapiens) (Q6SZW1 whole entry, looked up): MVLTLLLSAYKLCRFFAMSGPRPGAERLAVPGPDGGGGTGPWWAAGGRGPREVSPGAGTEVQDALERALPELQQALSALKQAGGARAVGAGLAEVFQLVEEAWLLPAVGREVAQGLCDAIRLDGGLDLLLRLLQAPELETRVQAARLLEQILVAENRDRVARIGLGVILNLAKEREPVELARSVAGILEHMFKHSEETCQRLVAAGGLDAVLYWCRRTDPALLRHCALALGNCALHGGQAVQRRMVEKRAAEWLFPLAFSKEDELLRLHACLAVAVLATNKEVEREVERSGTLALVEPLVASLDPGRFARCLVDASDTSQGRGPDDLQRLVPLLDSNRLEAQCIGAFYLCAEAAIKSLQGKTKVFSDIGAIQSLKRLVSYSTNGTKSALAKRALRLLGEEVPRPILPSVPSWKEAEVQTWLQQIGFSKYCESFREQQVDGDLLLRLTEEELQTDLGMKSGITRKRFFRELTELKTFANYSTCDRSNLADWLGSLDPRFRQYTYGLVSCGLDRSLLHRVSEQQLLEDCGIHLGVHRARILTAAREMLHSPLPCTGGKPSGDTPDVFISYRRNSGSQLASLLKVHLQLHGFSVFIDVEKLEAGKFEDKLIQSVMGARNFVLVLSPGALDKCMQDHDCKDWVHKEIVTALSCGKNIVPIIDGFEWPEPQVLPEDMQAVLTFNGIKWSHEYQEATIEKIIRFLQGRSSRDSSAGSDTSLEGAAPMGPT

Nc1ccn(C2CO[C@H](CO)O2)c(=O)n1 (some centres not stated)
0.3%: nuclear beta-catenin stimulation ([1]; stimulation, at 2 µM)
inactive: nuclear beta-catenin stimulation ([1]; at 10 µM) 1.3% | insulin secretion stimulation [2] 2% | viability decrease [3] -8.3% | tube area decrease [4] 7.2% | GLP1 secretion stimulation [5] 0.5% | inhibition of viability [6] 4.2% | viability decrease (inhibition) [7] -18.8% | viability decrease (inhibition) [8] 3.7% | outcome [9] | outcome [10] | outcome [11] | outcome [12]

CC(=O)[C@H]1CC[C@H]2[C@@H]3CC=C4C[C@@H](O)CC[C@]4(C)[C@H]3CC[C@]12C
0.646 and 0.0253: z-score [15, 24]
10500 and 11000: cell count [14, 22]
active: viability decrease (inhibition) [7] 82%
inactive: parasite load remaining [13] 90.8% and 62.2% and 6.53% | nuclear beta-catenin stimulation ([1]; at 10 µM) 3% | insulin secretion stimulation [2] -2% | viability decrease [3] 7.55% | tube area decrease [4] 8.7% | GLP1 secretion stimulation [5] 1.9% | inhibition of viability [6] -2.4% | viability decrease (inhibition) [8] 18.9% | outcome [9] | outcome [10] | outcome [11] | outcome [12] | fold change [14, 19] 0.857 and 0.834 | z-score [15, 23] 0.44 and 0.49 | remaining NAD [16] 10 nM | z-score [17] -1.23
8970 and 9160: cell count [14, 21]
110% and 79.4% and 65.5%: viability [13]
1.38 and 1.19: fold change [14, 20]
1.6%: nuclear beta-catenin stimulation ([1]; stimulation, at 2 µM)

CCC(C)(Oc1ccc(C2(c3ccc(OC(C)(CC)C(=O)O)cc3)CCCCC2)cc1)C(=O)O (configuration not stated)
10200: cell count [14, 22]
9130: cell count [14, 21]
inactive: nuclear beta-catenin stimulation ([1]; at 10 µM) -1.5% | insulin secretion stimulation [2] 1.2% | viability decrease [3] -30.5% | tube area decrease [4] 0.6% | GLP1 secretion stimulation [5] 4.1% | inhibition of viability [6] -3.43% | viability decrease (inhibition) [7] 15.4% | viability decrease (inhibition) [8] -14.6% | outcome [9] | outcome [10] | outcome [11] | outcome [12] | fold change [14, 19] 0.893 | z-score [15, 23] -0.322
-1.3%: nuclear beta-catenin stimulation ([1]; stimulation, at 2 µM)
0.926: fold change [14, 20]
0.575: z-score [15, 24]

CCCCCCCCCCCCCCCC(=O)NCCO
8.9%: nuclear beta-catenin stimulation ([1]; stimulation, at 2 µM)
inactive: nuclear beta-catenin stimulation ([1]; at 10 µM) 2.2% | insulin secretion stimulation [2] 4.7% | viability decrease [3] -7.4% | tube area decrease [4] -5.7% | GLP1 secretion stimulation [5] -1.8% | inhibition of viability [6] 1.3% | viability decrease (inhibition) [7] -42.2% | viability decrease (inhibition) [8] -11.2% | remaining activity [18] 113% | remaining NAD [16] 10 nM | z-score [17] 0.05
